# Experimental data published in PubChem BioAssay (NCATS).
# Unmarked numbers belong to inactive results. Inconclusive results are not listed. A call without a number means that no potency is given here. Active and inactive are the calls of the source. Unless noted, calls come from the whole dose curve; as a rule, active = well fitted curve in the direction sought with a large enough effect; inconclusive = small, poorly fitted or top-dose-only effect, or another doubt; inactive = no such curve, though single readings can be large; an effect the other way counts as inactive or inconclusive.
# Experiments:
# [1] = Confirmation and Secondary Assay for Modulators of Hemoglobin Beta Chain Splicing at IVS2 654 locus (AID 910);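 note: HeLa cells stably carrying EGFP split by mutant beta-globin IVS2-654 intron; per-well total GFP intensity by laser scanning cytometry after 2-day treatment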
# In short: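 Readout: per-well total peak green fluorescence (488 nm ex, 500–520 nm em) from objects 5–250 µm, reflecting correct splicing of an EGFP-654 reporter. Compounds were applied for 2 days at 37 °C to overnight-plated HeLa EGFP-654 cells; controls were DMSO and 500 nM IVS2-654 PNA.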
# [2] = Confirmation and Secondary Assay for Modulators of Hemoglobin Beta Chain Splicing at IVS2 705 locus (AID 930);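 note: HeLa cells stably expressing the EGFP-705 splicing reporter; series mostly up to about 46 µM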
# In short: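 HeLa cells stably carrying EGFP interrupted by mutant beta-globin IVS2-705 intron (CMV-driven) were seeded at 500 cells/well, treated next day with compound for 2 days at 37C; corrected splicing restores EGFP, read as total peak GFP intensity per well.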
# [3] = qHTS Assay for Identification of Small Molecule Agonists for Hypoxia Response Element Signaling Pathway (AID 914; active = well fitted activation curve with a large enough effect in the signal ratio, with a control signal flat, not every such curve was filed as active; the % refers to the signal ratio; note: potency is the fitted concentration of half-maximal effect); details: ME-180 HRE-bla reporter, beta-lactamase ratio, CoCl2, 17 h; activation: hits give high values
# In short: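 ME-180 cells carrying an HRE-driven beta-lactamase reporter were treated with compounds in a titration series plus an EC50 level of CoCl2 for 17 h at 37 degrees Celsius; CCF4 readout as the 460nm/530nm ratio gave AC50 values.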
# [4] = target: Cytochrome P450 2C19 (Homo sapiens) (UniProt P33261); assay: qHTS Assay for Inhibitors and Substrates of Cytochrome P450 2C19 (AID 899); note: nearly all actives have a fitted effect of over 60% in size; note: potency is the fitted concentration of half-maximal effect
# Sequence of Cytochrome P450 2C19 (Homo sapiens) (P33261 whole entry, looked up): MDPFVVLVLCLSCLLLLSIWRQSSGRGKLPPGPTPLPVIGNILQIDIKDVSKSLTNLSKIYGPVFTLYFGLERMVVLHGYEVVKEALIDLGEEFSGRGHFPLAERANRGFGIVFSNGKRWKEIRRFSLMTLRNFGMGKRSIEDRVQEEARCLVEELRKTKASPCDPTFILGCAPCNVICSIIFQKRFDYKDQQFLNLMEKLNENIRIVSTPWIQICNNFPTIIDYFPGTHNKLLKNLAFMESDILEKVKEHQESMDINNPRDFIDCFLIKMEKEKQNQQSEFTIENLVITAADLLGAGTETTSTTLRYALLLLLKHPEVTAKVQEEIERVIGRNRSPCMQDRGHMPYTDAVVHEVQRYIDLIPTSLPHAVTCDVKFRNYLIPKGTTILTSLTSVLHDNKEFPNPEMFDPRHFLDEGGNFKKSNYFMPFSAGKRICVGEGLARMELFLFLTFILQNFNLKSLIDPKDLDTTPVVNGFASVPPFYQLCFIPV
# In short: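 5nM enzyme + 10uM Luciferin-H EGE (=KM), 50mM KPO4; cpd pin-transferred, 10 min 37C; NADPH regen, 60 min 37C; stopped w/ luciferin detection reagent, 20 min; luminescence. Normalized to 57uM ketoconazole (AC100).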
# [5] = target: Cytochrome P450 2C9 (Homo sapiens) (UniProt P11712); assay: qHTS Assay for Inhibitors and Substrates of Cytochrome P450 2C9 (AID 883); note: nearly all actives have a fitted effect of over 60% in size; note: potency is the fitted concentration of half-maximal effect
# Sequence of Cytochrome P450 2C9 (Homo sapiens) (P11712 whole entry, looked up): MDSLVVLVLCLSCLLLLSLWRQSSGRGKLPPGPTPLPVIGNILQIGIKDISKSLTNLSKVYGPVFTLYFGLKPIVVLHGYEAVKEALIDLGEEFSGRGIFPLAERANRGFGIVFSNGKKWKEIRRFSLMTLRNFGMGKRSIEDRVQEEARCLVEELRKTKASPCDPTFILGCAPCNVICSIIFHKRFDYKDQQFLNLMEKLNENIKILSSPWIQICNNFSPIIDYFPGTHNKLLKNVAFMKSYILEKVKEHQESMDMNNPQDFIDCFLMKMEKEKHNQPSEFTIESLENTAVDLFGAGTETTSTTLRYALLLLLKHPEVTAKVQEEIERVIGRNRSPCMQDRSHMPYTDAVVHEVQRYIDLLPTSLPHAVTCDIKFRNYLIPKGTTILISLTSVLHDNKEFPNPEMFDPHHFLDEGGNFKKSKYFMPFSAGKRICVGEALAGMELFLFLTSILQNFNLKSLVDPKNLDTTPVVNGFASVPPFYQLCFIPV
# In short: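 Inhibition of CYP2C9 is scored as loss of luminescence, with 57uM sulphaphenazole defining 100% inhibition. Substrate Luciferin-H is used at 100uM, equal to its KM; enzyme at 10nM in 25mM KPO4, 60 min at 37C with NADPH regeneration.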
# [6] = target: Cytochrome P450 2D6 (Homo sapiens) (UniProt P10635); assay: qHTS Assay for Inhibitors and Substrates of Cytochrome P450 2D6 (AID 891); note: potency is the fitted concentration of half-maximal effect; nearly all actives have a fitted effect of over 60% in size
# Sequence of Cytochrome P450 2D6 (Homo sapiens) (P10635 whole entry, looked up): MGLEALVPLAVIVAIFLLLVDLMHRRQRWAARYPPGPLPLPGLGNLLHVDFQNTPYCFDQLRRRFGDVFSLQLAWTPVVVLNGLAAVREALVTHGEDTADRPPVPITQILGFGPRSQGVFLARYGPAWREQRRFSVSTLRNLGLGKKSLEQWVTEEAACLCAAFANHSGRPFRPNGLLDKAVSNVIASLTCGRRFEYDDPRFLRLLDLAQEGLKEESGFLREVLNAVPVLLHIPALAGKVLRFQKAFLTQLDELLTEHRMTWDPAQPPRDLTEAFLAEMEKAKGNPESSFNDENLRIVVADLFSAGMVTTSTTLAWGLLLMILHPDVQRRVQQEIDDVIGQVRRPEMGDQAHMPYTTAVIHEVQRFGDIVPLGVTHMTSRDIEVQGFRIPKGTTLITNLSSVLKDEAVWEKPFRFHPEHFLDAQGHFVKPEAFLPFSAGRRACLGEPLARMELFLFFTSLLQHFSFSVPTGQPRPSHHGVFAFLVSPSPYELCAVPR
# In short: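 Human CYP2D6 (5 nM) with 30 uM Luciferin-ME EGE (at Km) in 100 mM KPO4, compound preincubated 10 min, then NADPH regeneration system for 60 min at room temperature. Luciferin read by luminescence; normalized to 1.43 uM quinidine.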
# [7] = target: Guanine nucleotide-binding protein G(i) subunit alpha-1 (Homo sapiens) (UniProt P63096); assay: qHTS Assay for Inhibitors of RGS12 GoLoco Motif Activity (Green Fluorophore) (AID 879);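 note: negative values mean loss of peptide binding seen as reduced polarization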
# Sequence of Guanine nucleotide-binding protein G(i) subunit alpha-1 (Homo sapiens) (P63096 whole entry, looked up): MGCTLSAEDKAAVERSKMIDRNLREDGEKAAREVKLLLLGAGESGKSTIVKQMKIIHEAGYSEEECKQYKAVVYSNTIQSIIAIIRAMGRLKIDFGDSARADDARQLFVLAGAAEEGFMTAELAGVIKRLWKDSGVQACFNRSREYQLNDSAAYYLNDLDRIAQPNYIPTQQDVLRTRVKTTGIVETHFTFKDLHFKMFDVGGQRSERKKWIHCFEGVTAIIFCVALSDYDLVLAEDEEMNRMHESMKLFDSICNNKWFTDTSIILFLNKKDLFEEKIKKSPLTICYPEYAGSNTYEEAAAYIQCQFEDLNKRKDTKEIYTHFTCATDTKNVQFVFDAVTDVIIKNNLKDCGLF
# In short: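 Fluorescence polarization assay: 50 nM Gαi1 with 10 nM FITC-labeled RGS12 GoLoco peptide in 10 mM Tris pH 7.5, 150 mM NaCl, 0.1 mM GDP, 0.05% NP40, 10 min at room temperature with compound.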
# [8] = qHTS Assay for Identification of Small Molecule Agonists for Thrombopoietin (TPO) Signaling Pathway (AID 917)
# In short: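 Murine Ba/F3 cells stably expressing human TPO receptor and a Glycoprotein IIb promoter–luciferase reporter were IL-3-starved overnight, then treated with compounds plus TPO (26 pM final, its EC50) for 24 hrs at 37 C; luminescence was read.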
# [9] = target: Muscarinic acetylcholine receptor M1 (Rattus norvegicus) (UniProt P08482); assay: qHTS Assay for Antagonists of Acetylcholine Muscarinic M1 Receptor: Measurement of IP-One Response (AID 944); note: nearly all actives have a fitted effect of over 75% in size
# Sequence of Muscarinic acetylcholine receptor M1 (Rattus norvegicus) (P08482 whole entry, looked up): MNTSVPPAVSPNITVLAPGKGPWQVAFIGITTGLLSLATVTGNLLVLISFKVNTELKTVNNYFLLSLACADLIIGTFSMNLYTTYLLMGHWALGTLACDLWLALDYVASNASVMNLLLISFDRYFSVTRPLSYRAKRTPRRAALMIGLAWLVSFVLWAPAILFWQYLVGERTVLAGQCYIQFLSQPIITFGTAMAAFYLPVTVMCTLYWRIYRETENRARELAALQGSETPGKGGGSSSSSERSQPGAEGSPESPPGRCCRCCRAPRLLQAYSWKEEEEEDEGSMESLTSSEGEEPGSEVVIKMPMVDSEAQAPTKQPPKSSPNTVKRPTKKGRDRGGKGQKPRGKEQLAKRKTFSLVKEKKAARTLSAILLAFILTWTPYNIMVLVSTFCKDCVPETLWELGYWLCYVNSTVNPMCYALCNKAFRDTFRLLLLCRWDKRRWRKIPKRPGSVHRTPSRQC
# In short: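 CHO cells stably expressing rat M1, pretreated 10 min with compound, then stimulated 30 min with carbachol at EC80 (200 nM) in LiCl-containing buffer pH 7.4; IP1 accumulation read by HTRF competition (665/620 nm).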
# [10] = target: Pyruvate kinase PKM (Homo sapiens) (UniProt P14618); assay: qHTS Assay for Activators of Human Muscle Pyruvate Kinase (AID 954; active = well fitted curve in the direction sought with a large enough effect, not every such curve was filed as active)
# Sequence of Pyruvate kinase PKM (Homo sapiens) (P14618 whole entry, looked up): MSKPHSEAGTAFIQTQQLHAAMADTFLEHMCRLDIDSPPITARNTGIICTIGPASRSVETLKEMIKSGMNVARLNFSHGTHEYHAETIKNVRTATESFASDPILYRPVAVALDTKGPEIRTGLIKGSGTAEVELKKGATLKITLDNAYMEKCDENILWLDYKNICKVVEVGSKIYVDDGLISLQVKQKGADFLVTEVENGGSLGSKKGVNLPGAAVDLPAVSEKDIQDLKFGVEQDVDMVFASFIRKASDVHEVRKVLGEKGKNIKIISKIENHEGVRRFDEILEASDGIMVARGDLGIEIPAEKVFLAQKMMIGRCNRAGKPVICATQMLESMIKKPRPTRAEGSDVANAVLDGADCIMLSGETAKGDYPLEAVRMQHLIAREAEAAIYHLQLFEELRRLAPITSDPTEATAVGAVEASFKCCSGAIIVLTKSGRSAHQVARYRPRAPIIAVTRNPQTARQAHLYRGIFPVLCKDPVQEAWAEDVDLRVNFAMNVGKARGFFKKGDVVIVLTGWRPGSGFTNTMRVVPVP
# In short: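 Purified human PKM2 (0.1 nM) with 0.5 mM PEP (Km) and 0.1 mM ADP in 50 mM imidazole pH 7.2, KCl, MgCl2, 1 h at room temperature; ATP formed read by coupled luciferase luminescence. Normalized to no-enzyme/110 uM thiadiazolimine inhibition; 0.3 nM enzyme column for activation.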
# [11] = target: Alpha-galactosidase A (Homo sapiens) (UniProt P06280); assay: Counterscreen for Glucocerebrosidase Inhibitors: qHTS Assay for Human alpha-Galactosidase at pH 4.5 (AID 992)
# Sequence of Alpha-galactosidase A (Homo sapiens) (P06280 whole entry, looked up): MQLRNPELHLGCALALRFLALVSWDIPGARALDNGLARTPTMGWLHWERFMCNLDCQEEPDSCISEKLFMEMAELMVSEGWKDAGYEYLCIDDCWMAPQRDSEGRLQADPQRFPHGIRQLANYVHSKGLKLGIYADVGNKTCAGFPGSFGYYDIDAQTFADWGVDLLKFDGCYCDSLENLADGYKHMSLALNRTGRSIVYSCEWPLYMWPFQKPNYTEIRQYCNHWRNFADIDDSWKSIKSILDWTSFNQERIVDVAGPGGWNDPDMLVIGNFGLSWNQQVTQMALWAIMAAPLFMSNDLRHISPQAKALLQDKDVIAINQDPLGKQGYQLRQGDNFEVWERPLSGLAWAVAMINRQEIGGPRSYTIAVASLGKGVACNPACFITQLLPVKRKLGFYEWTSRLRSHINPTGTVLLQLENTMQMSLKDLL
# In short: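 Human enzyme (2 nM) with 80 uM 4-methylumbelliferyl alpha-D-galactopyranoside in 50 mM citric acid, 0.005% Tween-20, pH 4.5, 20 min at room temperature. Compounds 0.7 nM–77 uM; fluorescence Ex 365/Em 440 after pH 10 stop; AC50 from Hill fits.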
# [12] = target: alpha-glucosidase (Oryza sativa, rice) (UniProt Q653V4); assay: Counterscreen for Glucocerebrosidase Inhibitors: qHTS Assay for Rice alpha-Glucosidase at pH 5.0 (AID 997)
# In short: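 Rice alpha-glucosidase (4 nM final) with 400 uM 4-methylumbelliferyl-alpha-D-glucopyranoside in citrate buffer pH 5.0, 20 min at room temperature, stopped at pH 10; fluorescence 365/440 nm, compounds 0.7 nM–77 uM, AC50 from Hill fits.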
# [13] = target: DNA dC->dU-editing enzyme APOBEC-3G (Homo sapiens) (UniProt Q9HC16); assay: qHTS for inhibitors of Vif-A3G interactions: Validation (AID 588379)
# Sequence of DNA dC->dU-editing enzyme APOBEC-3G (Homo sapiens) (Q9HC16 whole entry, looked up): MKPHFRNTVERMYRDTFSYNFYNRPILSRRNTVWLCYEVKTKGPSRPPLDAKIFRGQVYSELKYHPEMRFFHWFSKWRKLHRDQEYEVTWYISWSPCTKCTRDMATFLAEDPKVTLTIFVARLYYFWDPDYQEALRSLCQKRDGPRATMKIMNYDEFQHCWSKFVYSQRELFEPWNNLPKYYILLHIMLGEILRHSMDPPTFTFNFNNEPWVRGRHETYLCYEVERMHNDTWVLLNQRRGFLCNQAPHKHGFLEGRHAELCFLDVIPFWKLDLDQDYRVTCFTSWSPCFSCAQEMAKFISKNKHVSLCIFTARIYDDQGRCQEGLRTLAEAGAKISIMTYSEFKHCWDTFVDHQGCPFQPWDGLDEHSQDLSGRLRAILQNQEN
# In short: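 HeLa cells stably expressing Vif and A3G-eYFP, 700 cells/well, incubated overnight at 37 deg C, then exposed to compound overnight at 37 deg C. Inhibition of Vif-mediated degradation read as increased yellow fluorescence (Ex 488/Em 500-530) by laser-scanning cytometry.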
# [14] = target: Dual specificity protein kinase CLK4 (Homo sapiens) (UniProt Q9HAZ1); assay: qHTS Assay for Inhibitors of CDC-like Kinase 4 (ADP-Glo Assay) (AID 1771); note: nearly all actives have a fitted effect of over 70% in size
# Sequence of Dual specificity protein kinase CLK4 (Homo sapiens) (Q9HAZ1 whole entry, looked up): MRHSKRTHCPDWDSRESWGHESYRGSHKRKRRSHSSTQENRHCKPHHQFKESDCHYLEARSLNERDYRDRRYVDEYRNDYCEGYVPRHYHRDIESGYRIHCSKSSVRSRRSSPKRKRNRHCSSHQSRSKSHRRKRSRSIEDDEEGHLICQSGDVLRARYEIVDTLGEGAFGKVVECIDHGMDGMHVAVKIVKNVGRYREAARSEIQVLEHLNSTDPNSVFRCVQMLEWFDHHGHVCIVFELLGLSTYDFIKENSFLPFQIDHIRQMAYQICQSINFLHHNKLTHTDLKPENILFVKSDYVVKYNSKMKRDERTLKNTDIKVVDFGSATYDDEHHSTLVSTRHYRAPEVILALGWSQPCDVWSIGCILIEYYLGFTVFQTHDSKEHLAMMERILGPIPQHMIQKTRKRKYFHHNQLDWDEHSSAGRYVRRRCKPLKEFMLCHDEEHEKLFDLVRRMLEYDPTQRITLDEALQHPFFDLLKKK
# In short: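 25 nM Clk4 with 100 uM RS repeat peptide and 1 uM ATP (final) in buffer with 2 mM MgCl2, 0.5 mM EGTA, 2.5 mM DTT, 0.01% Triton X-100; 1 h at room temperature; ADP-Glo luminescence for ADP formed.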
smiles,measurement,setting,value
CS(=O)(=O)Nc1cccc(-c2nc(NCCN3CCOCC3)c3ccccc3n2)c1,Potency,[1],inactive
same,outcome,[2],inactive
COCCNc1nc(-c2ccccc2C)nc2ccccc12,Potency,[1],inactive
same,outcome,[2],inactive
COc1ccc(CNc2cc(-c3ccccc3CN(C)C)ncn2)c(OC)c1,Potency,[1],inactive
same,outcome,[2],inactive
COCC(=O)N1CCC2(CC1)CCN(C(=O)NC(C)C)CC2,activation,[3],-5.43%
COc1ccc2[nH]cc(CCNc3ccnc(-c4cccc(NS(C)(=O)=O)c4)n3)c2c1,Potency,[1],inactive
same,outcome,[2],inactive
Cc1cccc(CNc2ncnc3ccc(-c4c(C)noc4C)cc23)c1,Potency,[4],5.01 µM (active)
same,Potency,[1],inactive
same,outcome,[2],inactive
CC(=O)NCCNc1nc(-c2ccc(N(C)C)cc2)nc2ccccc12,outcome,[2],inactive
CN(C)c1ccc(-c2nc(N(C)C)c3ccccc3n2)cc1,"activity change, negative = inhibition",[5],118% [at 2.29 µM]
same,Potency,[6],7.94 µM (active)
same,Potency,[1],inactive
same,outcome,[2],inactive
O=C(c1cc(C(F)(F)F)cc(C(F)(F)F)c1)N1CCC2(CC1)CN(c1ccncc1)C2,Potency,[5],3.98 µM (active)
CNc1ncnc2ccc(-c3cccc(NS(C)(=O)=O)c3)cc12,Potency,[1],inactive
same,outcome,[2],inactive
N#Cc1ccc(CN2CC3(CCN(C(=O)c4cccc(F)c4)CC3)C2)cc1,Potency,[4],2 µM (active)
Cn1cccc1C(=O)N1CCC2(CCCN(Cc3ccncc3)C2)CC1,Potency,[5],1.58 µM (active)
same,Potency,[6],7.94 µM (active)
Cn1cc(C(F)(F)F)nc1-c1ccc(OC[C@@H](O)CNCCOc2ccc(O)c(C(N)=O)c2)cc1,Potency,[7],inactive
same,outcome,[8],inactive
same,Potency,[9],inactive
same,outcome,[10],inactive
same,outcome,[11],inactive
same,outcome,[12],inactive
same,outcome,[13],inactive
Cc1cnc(CNc2nc(-c3ccc(N(C)C)cc3)nc3ccccc23)cn1,Potency,[1],inactive
same,outcome,[2],inactive
CC(=O)NCCNc1ncncc1-c1ccccc1C(F)(F)F,Potency,[1],inactive
same,outcome,[2],inactive
COc1ccc(CNc2nc(-c3ccoc3)nc3ccccc23)c(OC)c1,outcome,[2],inactive
O=C(O)c1cc(=O)c2cccc(O)c2[nH]1,Potency,[1],inactive
same,outcome,[2],inactive
CN(C)c1ncc2nc(-c3cc(F)cc(F)c3)c(=O)n(Cc3cccs3)c2n1,Potency,[4],inactive
same,Potency,[3],0.126 µM (active)
O=c1c(-c2cccs2)nc2cnc(N3CCOCC3)nc2n1CCc1ccccc1,Potency,[14],inactive
COCCn1c(=O)c(-c2cccs2)nc2cnc(N3CCOCC3)nc21,Potency,[14],inactive
OC[C@H]1O[C@@H](n2cnc3c(NCc4ccco4)ncnc32)[C@H](O)[C@@H]1O,outcome,[13],inactive
O=C1C=C(O)c2ccccc2C1=O,Potency,[1],inactive
same,outcome,[2],inactive
CS(=O)(=O)Nc1cccc(-c2ccc3ncnc(NCc4cccnc4)c3c2)c1,Potency,[4],0.0501 µM (active)
same,Potency,[1],inactive
same,activation,[3],-27.3%
same,outcome,[2],inactive
CN(C)c1ncc2nc(-c3ccc(F)cc3)c(=O)n(-c3ccccc3)c2n1,Potency,[14],inactive
CN(C)c1ncc2nc(CCc3ccccc3)c(=O)n(Cc3ccc(F)cc3)c2n1,Potency,[4],0.794 µM (active)
COc1ccccc1CNc1nc(-c2cccc(C#N)c2)nc2ccccc12,Potency,[4],3.98 µM (active)
COc1cccc(Nc2ncc3nc(-c4cn(C)c5ccccc45)c(=O)n(C[C@H]4CCCO4)c3n2)c1,Potency,[5],inactive
same,Potency,[14],inactive
CN(C)c1ncc2nc(-c3cccs3)c(=O)n(C3CC3)c2n1,Potency,[3],3.98 µM (active)
COc1ccccc1CNc1nc(-c2ccc3c(c2)OCO3)nc2ccccc12,Potency,[4],3.16 µM (active)
CCCCCCCCCCCCCC(=O)O[C@H](CC(=O)O)C[N+](C)(C)C,outcome,[13],inactive
COc1cc(C)c2c(c1C=O)Oc1c(c(C)c(O)c3c1C(O)OC3=O)OC2=O (stereo unspecified),Potency,[1],inactive
same,outcome,[2],inactive
Cc1cc(OC(=O)c2c(C)cc(O)cc2O)cc(O)c1C(=O)O,outcome,[2],inactive
COc1cccc(Cn2c(=O)c(-c3ccc(F)cc3)nc3cnc(N4CCOCC4)nc32)c1,Potency,[4],inactive
same,Potency,[3],3.16 µM (active)
same,Potency,[14],inactive
CS(=O)(=O)c1ccc(Cn2c3c(c4cc(F)cc(F)c42)CCC[C@H]3CC(=O)O)cc1,Potency,[5],inactive
same,outcome,[13],inactive
COc1ccc(Oc2ncc3nc(-c4ccc(F)cc4)c(=O)n(C)c3n2)cc1,activation,[3],16.5%
Cn1cccc1C(=O)N1CCC2(CC1)CN(c1cccc(-c3ccccc3)c1)C2,Potency,[5],inactive
